# Source: ChEMBL document CHEMBL3433997, “St. Jude Leishmania screening dataset” (2016)
# Tests used:
# Type in all cases: functional
# [1] = molecular target: Solute carrier family 2, facilitated glucose transporter member 1 (Homo sapiens) (UniProt P11166); test: ST_JUDE_LEISH: Cytotoxicity at 2uM final concentration against transgenic Leishmania Mexicana promastigotes LmGLUT1 that are glucose transport deficient and complemented with the human glucose transporter GLUT1. Activity is measured by DNA content using SYBR green in vitro
# [2] = molecular target: Hexose transporter 1 (Plasmodium falciparum) (UniProt O97467); test: ST_JUDE_LEISH: Cytotoxicity at 2uM final concentration against transgenic Leishmania Mexicana promastigotes LmPfHT that are glucose transport deficient and complemented with the Plasmodium falciparum hexose transporter. Activity is measured by DNA content using SYBR green in vitro
# [3] = molecular target: Glucose transporter (Leishmania mexicana) (UniProt O61059); test: ST_JUDE_LEISH: Cytotoxicity at 2uM final concentration against transgenic Leishmania Mexicana promastigotes LmGT2 that are glucose transport deficient and complemented with the L. Mexicana glucose transporter 2. Activity is measured by DNA content using SYBR green in vitro
# Sequence of Solute carrier family 2, facilitated glucose transporter member 1 (Homo sapiens) (P11166 whole entry): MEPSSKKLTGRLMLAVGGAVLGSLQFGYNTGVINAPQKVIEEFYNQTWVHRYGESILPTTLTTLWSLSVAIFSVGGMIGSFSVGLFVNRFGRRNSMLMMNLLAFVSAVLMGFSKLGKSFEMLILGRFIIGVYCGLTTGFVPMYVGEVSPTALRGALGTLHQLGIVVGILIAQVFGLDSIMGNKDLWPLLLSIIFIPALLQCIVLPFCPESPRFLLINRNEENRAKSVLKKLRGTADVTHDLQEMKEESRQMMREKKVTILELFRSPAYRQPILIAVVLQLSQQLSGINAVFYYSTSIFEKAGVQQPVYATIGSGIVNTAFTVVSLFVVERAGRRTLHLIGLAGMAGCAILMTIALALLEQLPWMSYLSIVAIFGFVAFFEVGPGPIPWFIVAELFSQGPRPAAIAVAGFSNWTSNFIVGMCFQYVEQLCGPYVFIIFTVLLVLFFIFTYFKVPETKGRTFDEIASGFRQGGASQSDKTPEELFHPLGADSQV
Compound,inhibition [1] [%],inhibition [2] [%],inhibition [3] [%]
S=C(Nc1ccc(Cl)cc1)Nc1ccc(Nc2ccccc2)cc1,6.97,5.37,5
O=C(COc1cccc([N+](=O)[O-])c1)Nc1ccc(-c2nc3ccccc3[nH]2)cc1,1.62,2.12,-1.82
C(=Cc1nc2ccccc2s1)c1ccc2c(c1)OCCO2,0.08,0.45,-2.03
N=C(N)NN=Cc1cc2ccccc2c2ccccc12,8.49,9.7,4.16
CN(CCCCN)Cc1ccc(-c2ccc(Cl)cc2)cc1,21.7,19.1,10.5
CCCCc1ccc(-c2ccc3[nH]c(C)c(Br)c(=O)c3c2)cc1,3.02,3.88,2.44
NCc1cccc(-c2ccc3ccnc(N)c3c2)c1,0.01,0.05,1.2
CCCc1cc(C)ccc1OCCCON1C(N)=NC(N)=NC1(C)C,31.1,45.5,25.9
CCOc1ccc(C2CCN(CCCCNC(=O)c3ccc(NC(=O)c4ccc(Cl)cc4)cc3)CC2)c(CC)c1,0.2,-0.09,-0.33
COc1ccc(C2CC(=O)C3=C(C2)NC(C)=C(C(=O)OC2CCCC2)C3c2cccc(O)c2)cc1 (configuration not stated),0.09,0.95,-0.53
CCc1cccc(NC(=O)/C=C/c2ccc3c(c2)CN(C)CC3)c1,4.53,2.31,10.2
CC(CCCCCC(=O)Nc1ccc(CC(C)NCCc2cccc(Cl)c2)cc1)NCCc1cccc(Cl)c1 (configuration not stated),12.9,10.6,9.83
Cc1ccc(Nc2nc(C)cc(N3CCN(c4ccccc4)CC3)n2)cc1,5.18,5.92,2.13
c1ccc2[nH]c(-c3ccc(-c4ccc(CNC5CC5)cc4)s3)nc2c1,0.93,0.48,-2.14
